Mtb bLac sens – beta-lactam sensitization of Mtb H37Rv, H37Rv; M. tuberculosis H37Rv growth with meropenem, percent inhibition; inhibition, % at 25 µM; actives 0.27% (n = 330,000); AID 434955, 2010; call rule not given here;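 also: growth measured after seven days incubation then overnight dye step; 0% = bacteria only wells and 100% = bacteria with antibiotic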
VHR inh abs – VHR1 phosphatase inhibitors, primary screen, biochemical, absorbance, uHTS. recombinant VHR phosphatase, pNPP absorbance. inhibition, % at 13.3 µM. actives 0.52% (n = 290,000); in the data active = inhibition above about 50%
Target sequence (P51452 whole entry, looked up): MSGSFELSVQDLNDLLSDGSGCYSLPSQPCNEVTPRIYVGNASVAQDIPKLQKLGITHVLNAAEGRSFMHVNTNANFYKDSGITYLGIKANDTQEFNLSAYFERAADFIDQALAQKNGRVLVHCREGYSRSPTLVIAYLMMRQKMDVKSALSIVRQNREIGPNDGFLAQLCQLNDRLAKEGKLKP
GDH-TPI counter – GDH-TPI coupling enzyme inhibitors, primary screen, artefact control for M. tuberculosis FBA inhibitor project, biochemical, absorbance, full deck; AID 588335, 2011; GDH-TPI coupled enzyme counterscreen, NADH absorbance; inhibition, % at 4.8 µM; actives 1.2% (n = 360,000); in the data active = inhibition above about 30%;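 also: 0% = DMSO wells and 100% = wells lacking the enzyme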
Mtb hypoxia inh – PubChem AID 1159583 | M. tuberculosis hypoxia-regulated fluorescent reporter, fluorescence | fluorescence inhibition, % (concentration not given with the values) | actives 0.1% (n = 300,000); in the data active = fluorescence inhibition mostly above about 23%, no sharp cut-off; inactive = mostly below about 17%
FBA Mtb inh – Mtb FBA enzyme inhibitors, primary screen, biochemical, fluorescence, strain H37Rv. actives 2.3% (n = 360,000). inhibition, % at 1 µM. AID 588726, 2011. purified M. tuberculosis FBA, fluorescence read-out; in the data active = inhibition above about 27%;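 also: 0% = vehicle and 100% = reference inhibitor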
Target sequence (P9WQA3 whole entry, looked up): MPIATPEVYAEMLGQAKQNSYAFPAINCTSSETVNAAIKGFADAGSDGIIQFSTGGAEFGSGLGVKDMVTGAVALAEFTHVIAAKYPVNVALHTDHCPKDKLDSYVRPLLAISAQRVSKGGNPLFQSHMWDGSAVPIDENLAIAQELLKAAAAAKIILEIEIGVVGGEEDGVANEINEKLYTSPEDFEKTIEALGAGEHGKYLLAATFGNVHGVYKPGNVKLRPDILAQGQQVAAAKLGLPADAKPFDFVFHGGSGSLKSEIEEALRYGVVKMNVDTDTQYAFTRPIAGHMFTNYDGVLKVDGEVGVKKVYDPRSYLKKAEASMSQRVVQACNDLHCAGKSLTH
* hit, by the source's call; u = inconclusive; x = not tested or not shown; + = active, no number. Rows were chosen to be rich in hits. Some 3.6% of all compounds tested hit in one or more screens of this group.

SMILES | Mtb bLac sens | VHR inh abs | GDH-TPI counter | Mtb hypoxia inh | FBA Mtb inh
NS(=O)(=O)c1ccc(CNC(=O)NC2(c3ccccc3)CC2)cc1 | -5 | 50* | -12 | 14 | 2
COc1cc(/C=C/C(=O)Nc2ccc3[nH]c(=O)[nH]c3c2)cc(OC)c1OC | -1 | -36 | 12 | -7 | 3
COc1cc(/C=N\Nc2nc3ccccc3[nH]2)cc(OC)c1OC | -6 | 17 | 36* | x | 2
COc1ccc(C2CC(c3ccc(Cl)cc3)=NN2c2ccc(S(N)(=O)=O)cc2)cc1 (configuration not stated) | x | x | 6 | 1 | +
COc1cc2cc(CN(Cc3cccnc3)C(=O)Nc3ccccc3)c(=O)[nH]c2cc1OC | -3 | 28 | -3 | -1 | 10
Fc1ccc(C[n+]2c(-c3ccccc3)cc(-c3ccccc3)cc2-c2ccccc2)cc1 | 94 | x | x | x | x
COc1ccc2sc(-c3ccc(S(C)(=O)=O)cc3)c(C#CCO)c2c1 | 2 | x | 34* | x | 21
CCCCC(=O)Nc1c(-c2ccc(OC)c(OC)c2)c(=O)c2ccccc2n1C | -1 | 14 | 7 | -2 | 0
CCCNC(=O)c1cc2c3ccccc3n(C)c2s1 | -21 | 4 | 22 | x | 4
N#Cc1nc(-c2cccs2)oc1NCc1ccccc1Cl | 74 | -15 | 25 | x | 158*
O=C(O)CC1c2ccccc2S(=O)(=O)N1c1ccccc1 (configuration not stated) | x | x | x | -1 | x
Cc1cc(NC(=O)c2sc(Nc3cccc(C(F)(F)F)c3)nc2N)no1 | 38 | 18 | 33* | -3 | -1
C#Cc1ccc(C2C=C(C(=O)OCC=C)OC(OCC)C2CCCO)cc1 (configuration not stated) | x | x | x | 7 | x
CCCCN1CC(=O)N2C3c4cc(C)ccc4OCC3C(C(=O)OCC)[C@]2(C)C1=O (some centres not stated) | x | x | x | 7 | x
CC(=O)N1N=C(c2ccccc2)OC12CCCC2 | -7 | 4 | -2 | 13 | 0
CC(C)[C@H](NC(=O)[C@@H]1Cc2ccccc2CN1)C(=O)NC1CCCCC1 | -5 | -2 | 2 | 3 | -3
COC(=O)c1ccc(CON=Cc2ccc(OC)cc2)o1 | x | x | x | 12 | x
CCOC(=O)CN(c1ccccc1)S(=O)(=O)c1ccc(F)cc1 | -1 | 16 | -1 | 2 | -1
C(=N\n1cnnc1)/c1ccc(N2CCOCC2)cc1 | -9 | 5 | 34* | x | 5
CCCCCn1cc(C(=O)C(=O)N2CCOCC2)c2ccccc21 | u | -40 | 13 | 3 | -3
CC(=O)NCCNc1nc2cc(-c3ccc(C)cc3)sc2c(=O)n1C | x | x | 18 | x | 3
CC1CN(C(C)CO)C(=O)Cc2cc(NS(C)(=O)=O)ccc2OC1CN(C)CC1CC1 (configuration not stated) | x | x | x | 11 | x
COc1ccc(NN=C(C#N)S(=O)(=O)c2nsc(C)c2C#N)cc1 | x | x | x | 8 | x
Cc1ccc(C(=O)Cc2ccccc2)c(O)c1 | x | x | -1 | 19 | -1
Cc1ccc2oc(=O)c3cc(C(=O)NCCN4CCc5ccccc5C4)sc3c2c1 | -1 | -7 | 18 | x | 9
SMILES | Mtb bLac sens | VHR inh abs | GDH-TPI counter | Mtb hypoxia inh | FBA Mtb inh
CCN(CC)S(=O)(=O)c1ccc(NC=C(C#N)C#N)cc1 | -6 | 1 | 22 | 13 | -1
CCOC(=O)C1C2COc3ccccc3C2N2C(=O)c3cc(F)ccc3NC(=O)[C@@]12C (some centres not stated) | x | x | x | 1 | x
COC(=O)C1=C(C)N=c2sc(=Cc3ccoc3)c(=O)n2C1c1ccccc1 (configuration not stated) | x | x | x | -11 | x
Cn1cncc1C#Cc1ccc2cc(C(C)(C)O)oc(=O)c2c1 | -6 | x | 31* | 9 | 14
CC(/C=C1\SC(=O)N(CC(=O)Nc2ccc(O)cc2)C1=O)=C\c1ccccc1 | 1 | 10 | 18 | x | -1
CN1CCC(=O)N(C(CC#N)c2ccccc2)CC1 (configuration not stated) | x | x | x | 8 | x
COc1cc(/C=N/NC(=O)c2ccc(O)cc2)ccc1OCC(=O)N1CC(C)OC(C)C1 (configuration not stated) | -8 | -10 | 52* | x | -4
CCCCC1CC1C(NC(=O)c1cccs1)c1ccc(Cl)cc1 (configuration not stated) | x | x | x | -6 | x
CC1Cc2cc(/C=C3/SC(=S)NC3=O)ccc2O1 (configuration not stated) | 10 | 29 | 37* | 6 | -8
O=C(COc1ccc2c(c1)oc(=O)c1ccccc12)N[C@@H](Cc1ccccc1)C(=O)O | -6 | 24 | 9 | x | 115*
NC(N)=NCCCC(NC(=O)OCc1ccccc1)C(=O)O (configuration not stated) | x | x | x | 8 | x
CCOc1ccc2oc(-c3ccccc3)c(C(=O)O)c2c1 | -3 | 11 | 6 | x | +
Cc1cc2[nH]c(=O)c(=O)[nH]c2cc1S(=O)(=O)NC1CCCCC1C (configuration not stated) | -8 | 6 | 21 | x | 32*
NS(=O)(=O)c1ccc(NC(=O)/C=C/c2ccc3c(c2)OCO3)cc1 | 2 | -3 | 36* | 10 | 22
NC(=O)C1=CC(c2coc3ccccc3c2=O)CC(OCCCCO)O1 (configuration not stated) | x | x | x | 0 | x
CCOCCC(=O)Nc1ccc2c(c1)c(=O)n(C)n2C/C=C/c1ccccc1 | x | x | 4 | x | 113*
O=C(CN1C(=O)C2C3C=CC(C3)C2C1=O)Nc1ccc(F)cc1 (configuration not stated) | 4 | -7 | 5 | 3 | 0
CC(C)NC(=O)Cn1c(SCC(=O)N2CCc3ccccc3C2)nc2ccccc21 | -6 | 24 | 4 | 8 | 1
O=C1NC(=O)N(c2ccccc2)C(=O)/C1=C/c1coc2ccc(O)cc2c1=O | -3 | -8 | 31* | 13 | -1
CC1(C)Cc2c(c(N3CCOCC3)nc3sc(-c4ccc(C(=O)O)o4)c(N)c23)CO1 | -4 | -9 | 37* | x | 69*
CC1CC(C)CN(CCCNC(=O)c2cc3c(s2)-c2ccccc2OC3)C1 (configuration not stated) | 36 | -14 | 15 | 6 | +
Cc1ccccc1Oc1nc2c(C)cccn2c(=O)c1/C=C(\C#N)C(=O)NC1CCS(=O)(=O)C1 (configuration not stated) | -8 | 10 | 10 | 14 | 34*
Cn1cc(Cl)c(C(=O)NN=Cc2ccc(OS(=O)(=O)c3ccccc3)cc2)n1 | x | x | x | 2 | x
O=C1CCCC/C1=C\Nc1ccccc1C(=O)O | -5 | 30 | 5 | 13 | 21
CC(/C=C1\SC(=O)N(CC(=O)Nc2cccc(O)c2)C1=O)=C\c1ccccc1 | -11 | -14 | 33* | 1 | 2
O=[N+]([O-])c1ccc(NCCCO)c(S(=O)(=O)N2CCOCC2)c1 | 0 | -12 | 40* | 10 | -2
CSc1ncccc1C(=O)N1CCN(S(=O)(=O)c2ccccc2)CC1 | -1 | 58* | -1 | 13 | -3
COC(=O)C1=C(c2ccccc2)CC2CCC1N2C(=O)N1CCC(C)CC1 (configuration not stated) | x | x | x | 13 | x
COc1ccc(/C=C(\NC(=O)c2ccccc2)C(=O)N/N=C/c2sccc2C)cc1 | 4 | 19 | 40* | x | 2
